Assay results as given in ChEMBL document CHEMBL2218924, “A broad activity screen in support of a chemogenomic map for kinase signalling research and drug discovery” (Biochem J, 2013).

Target: PAS domain-containing serine/threonine-protein kinase (Homo sapiens) (UniProt Q96RG2)
Details: at 1 µM

Chain of PAS domain-containing serine/threonine-protein kinase (Homo sapiens) (Q96RG2 whole entry, the tested form may be a part): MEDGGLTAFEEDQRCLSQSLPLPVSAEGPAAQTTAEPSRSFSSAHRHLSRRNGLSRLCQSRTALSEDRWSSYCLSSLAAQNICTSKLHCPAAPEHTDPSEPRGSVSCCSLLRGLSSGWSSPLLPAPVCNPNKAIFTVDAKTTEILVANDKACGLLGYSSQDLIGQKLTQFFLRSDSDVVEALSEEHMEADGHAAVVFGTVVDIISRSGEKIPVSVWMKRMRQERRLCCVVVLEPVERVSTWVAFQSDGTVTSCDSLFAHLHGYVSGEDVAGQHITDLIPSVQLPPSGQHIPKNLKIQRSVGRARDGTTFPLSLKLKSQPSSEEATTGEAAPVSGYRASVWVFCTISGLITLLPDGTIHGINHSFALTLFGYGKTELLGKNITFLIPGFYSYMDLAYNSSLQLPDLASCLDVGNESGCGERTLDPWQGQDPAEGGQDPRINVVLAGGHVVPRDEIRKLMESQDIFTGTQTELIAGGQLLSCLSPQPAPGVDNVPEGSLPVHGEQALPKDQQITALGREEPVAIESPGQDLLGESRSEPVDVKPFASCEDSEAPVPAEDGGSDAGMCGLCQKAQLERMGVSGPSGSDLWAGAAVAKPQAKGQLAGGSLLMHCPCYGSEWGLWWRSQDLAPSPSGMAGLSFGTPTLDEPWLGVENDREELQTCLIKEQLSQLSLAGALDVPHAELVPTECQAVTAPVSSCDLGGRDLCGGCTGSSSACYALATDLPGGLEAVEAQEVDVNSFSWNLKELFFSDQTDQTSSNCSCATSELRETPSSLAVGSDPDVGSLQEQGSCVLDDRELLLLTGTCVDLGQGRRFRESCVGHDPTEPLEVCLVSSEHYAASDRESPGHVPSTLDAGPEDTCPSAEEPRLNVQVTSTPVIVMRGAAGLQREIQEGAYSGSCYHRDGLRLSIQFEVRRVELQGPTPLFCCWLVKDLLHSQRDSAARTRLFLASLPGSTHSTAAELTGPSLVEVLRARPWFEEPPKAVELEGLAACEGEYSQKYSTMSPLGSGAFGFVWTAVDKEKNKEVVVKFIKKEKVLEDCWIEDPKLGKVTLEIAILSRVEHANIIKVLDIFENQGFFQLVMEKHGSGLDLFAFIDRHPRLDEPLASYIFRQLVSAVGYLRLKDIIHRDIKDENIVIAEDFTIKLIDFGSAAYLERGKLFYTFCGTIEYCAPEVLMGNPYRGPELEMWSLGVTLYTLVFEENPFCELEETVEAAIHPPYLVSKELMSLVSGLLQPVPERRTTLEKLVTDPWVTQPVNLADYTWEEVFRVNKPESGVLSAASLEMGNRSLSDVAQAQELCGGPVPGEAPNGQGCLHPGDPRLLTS

| SMILES | residual activity |
| --- | --- |
| Oc1ccc(Nc2nc(-c3ccc(Cl)cc3)cs2)cc1 | 147% |
| CC(C)(C)n1nc(Cc2cccc3ccccc23)c2c(N)ncnc21 | 116% |
| Cc1nc(-c2ccccc2)c(-c2ccncc2)o1 | 128% |
| O=c1cc(N2CCOCC2)oc2c1ccc1ccccc12 | 141% |
| CO[C@H]1[C@@H](OC)C[C@H](C)[C@@H](OC)C2=CC(=O)C=C(NC(=O)/C(C)=C/C=C/[C@H](OC)[C@@H](OC(N)=O)/C(C)=C/[C@@H]1C)C2=O | 125% |
| O=C1Nc2ccc(Br)cc2/C1=C\c1cc2c([nH]1)CCCC2 | 129% |
| Cn1c2ccccc2c2c3c(c4c5ccccc5n(CCC#N)c4c21)CNC3=O | 93% |
| O=C1NC(=O)C(c2c[nH]c3ccccc23)=C1c1c[nH]c2ccccc12 | 81% |
| O=C(NC(NC(=S)Nc1ccc(F)c([N+](=O)[O-])c1)C(Cl)(Cl)Cl)C(c1ccccc1)c1ccccc1 (configuration not stated) | 103% |
| Nc1ccc2ncnc(NCCc3ccc(Oc4ccccc4)cc3)c2c1 | 107% |
| O=C1Nc2cc(Br)ccc2/C1=C1/Nc2ccccc2/C1=N\O | 94% |
| Nc1ncnc2[nH]nc(Nc3ccc(F)cc3)c12 | 92% |
| CCCCc1c(-c2ccc(OC)cc2)[nH]c2nccnc12 | 102% |
| C[C@@H](N)[C@H]1CC[C@H](C(=O)Nc2ccncc2)CC1 | 82% |
| CCC(=O)Nc1ccc2ncnc(Nc3cccc(Br)c3)c2c1 | 85% |
| O=C1C(Cl)=C(N2C(=O)CCC2=O)C(=O)c2ccccc21 | 100% |
| CC[n+]1c(/C=C/N(C)c2ccccc2)n(-c2ccccc2)c2ccc(-c3nc4ccccc4s3)cc21 | 80% |
